Source: PubChem BioAssay (Tox21)
Records with an inconclusive call do not appear. A call without a number means that no potency is given here. Calls of active or inactive are those of the source. Calls come from the whole dose curve; as a rule, active = well fitted cell-killing curve with a large enough effect in the repeat runs; inconclusive = weak or mixed curves, or effect the other way; inactive = flat fitted curve, though single readings scatter.

Experiment: Human pregnane X receptor (PXR) small molecule agonists, qHTS cell viability counter screen (AID 1346977); note: nearly all actives have a fitted effect of over 50% in size
Conditions: PXR-Luc HepG2 viability, CellTiter-Fluor, 24 h; series mostly up to 92.4 µM
Excerpt: U.S. Tox21 Program National Center for Advancing Translational Sciences [NCATS] NIH Chemical Genomics Center [NCGC] U.S. Environmental Protection Agency [EPA] National Institutes of Environmental Health Sciences [NIEHS] National Toxicology Program [NTP] U.S. Food and Drug Administration [FDA] Tox21 Assay Overview: The human pregnane X receptor (hPXR) regulates the expression of several drug metabolizing enzymes and induction of these proteins is a major mechanism for developing drug resistance in cancer. One such key enzyme catalyzing the drug metabolism is cytochrome P450 3A4 (CYP3A4). Changes in CYP3A4 expression affect drug metabolism, thereby reducing the therapeutic efficacy and altering toxicological response to a drug and which finally causes adverse drug interaction. To screen Tox21 libraries for compounds that activate hPXR-mediated CYP3A4 gene expression, PXR-Luc HepG2 cells were used. Also cytotoxicity of the compounds was tested in parallel by measuring the cell viability using CellTiter-Fluor assay system in the same wells.
Tox21 Assay Protocol Summary: PXR-Luc HepG2 cells were dispensed at 2,000 per well in 5uL of assay medium containing 5% charcoal-stripped FBS into white solid bottom 1536-well plates (Corning Life Sciences, Corning, NY) using a Multidrop Combi (Thermo Scientific, Waltham, MA) dispenser. The assay plates were incubated at 37 C and 5% CO2 for 5hr, and then 23nL of compounds dissolved in DMSO and positive control were transferred using a Pintool station (Wako, San Diego, CA). The assay plates were incubated at 37C and 5% CO2 for 24hr. For cytotoxicity read, after 23hr incubation at 37C, 1uL CellTiter-Fluor reagent (Promega Corporation, Madison, WI) was added to each well of the assay plates using Flying Reagent Dispenser (FRD, Aurora Discovery, San Diego, CA). After 1hr incubation at 37C and 5% CO2, the fluorescence signal was quantified using a ViewLux plate reader (PerkinElmer, Shelton, CT).
Potency is the fitted concentration of half-maximal effect.

Row | SMILES | Potency
1 | CC[C@@H]1C[C@H](N(Cc2cc(C(F)(F)F)cc(C(F)(F)F)c2)C(C)=O)c2cc(C(F)(F)F)ccc2N1C(=O)OC(C)C | inactive
2 | CCCCOCCOCCOCCOCCO | inactive
3 | NCc1ccccc1 | inactive
4 | COC(=O)CSc1cc(N=c2sc(=O)n3n2CCCC3)c(F)cc1Cl | inactive
5 | C=Cc1c(C)c2cc3[nH]c(cc4nc(cc5nc(cc1[nH]2)C(C)=C5CCC(=O)O)C(CCC(=O)O)=C4C)c(C)c3C=C | 15 µM (active)
6 | Cc1ccccn1 | inactive
7 | NCCCN(CCO)CCO | inactive
8 | CCOC(=O)C1=C(C)NC(C)=C(C(=O)OC)C1c1cccc([N+](=O)[O-])c1 (stereo not given) | inactive
9 | CC/C(=C\C(=N/O)C(N)=O)C(C)[N+](=O)[O-] (stereo not given) | inactive
10 | O=C(c1ccccc1)c1ccc2n1CCC2C(=O)O (stereo not given) | inactive
11 | O=C(Cl)c1ccc([N+](=O)[O-])cc1 | inactive
12 | CCCCCCOC(=O)CCC | inactive
13 | CCOC(=O)CC(=O)c1cc(F)c(Cl)nc1Cl | inactive
14 | CCCCC(CC)(CO)CO | inactive
15 | NCCCOCCOCCOCCCN | inactive
16 | CC(=O)OC/C=C/c1ccccc1 | inactive
17 | O=C(O)[C@@H]1[C@H]2C[C@H]3c4[nH]c5ccccc5c4CCN3C[C@@H]2CC[C@@H]1O | inactive
18 | FC(F)(F)C(F)(F)C(F)(F)C(F)(F)C(F)(F)C(F)(F)CCI | inactive
19 | CCOC(=O)CC(C)C | inactive
20 | CC(O)C1CCCCC1 (stereo not given) | inactive

Row | SMILES | Potency
21 | CC(=O)c1c(C)c([N+](=O)[O-])c(C(C)(C)C)c([N+](=O)[O-])c1C | inactive
22 | COCCCCCCCCOCCC[Si](C)(O[Si](C)(C)C)O[Si](C)(C)C | 30.6 µM (active)
23 | Cc1ncsc1CCO | inactive
24 | CC(C)c1ccc2c(C(C)C)cc(C(C)C)c(S(=O)(=O)O)c2c1 | inactive
25 | COC(=O)C(C)=O | inactive
26 | CCCCCCCCCCCCCCC1CO1 (stereo not given) | inactive
27 | Cc1occc1S | inactive
28 | CC(=O)CC(=O)c1ccccc1 | inactive
29 | O=C(O)Cc1sc(-c2ccccc2)nc1-c1ccc(Cl)cc1 | inactive
30 | Cc1ccc(C(=O)C(C)CN2CCCCC2)cc1 (stereo not given) | inactive
31 | CCCCCCCCCCCCCCCC(=O)OC/C=C(C)/C=C/C=C(C)/C=C/C1=C(C)CCCC1(C)C | inactive
32 | CCOc1ccc2[nH]cc(C(=O)NCc3ccccc3)c(=O)c2n1 | inactive
33 | CN1CCN(C2=Nc3ccccc3Sc3ccc(Cl)cc32)CC1 | inactive
34 | Cc1cccc(C(C)(C)C)c1O | inactive
35 | O=C(NN1CCCC1)NS(=O)(=O)c1ccc(Cl)cc1 | inactive
36 | CC(C)(C)C1CCCCC1O (stereo not given) | inactive
37 | CCCCCCCCC(CO)CCCCCC (stereo not given) | inactive
38 | CN(C(=O)CCCOc1ccc2[nH]c(=O)ccc2c1)C1CCCCC1 | inactive
39 | C=C(C)C(=O)OCCN(C)C | inactive
40 | Nc1nc(N)c2nc(CNc3ccc(C(=O)N[C@@H](CCC(=O)O)C(=O)O)cc3)cnc2n1 | inactive
